The text below walks through data of PMC5540273 (PLoS ONE, 2017).
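Note: KINOMEscan kinase panel screen.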

The test system of one assay is PKN1. Particulars: concentration: 1 μM, replicates: in singlicate; n = 1.
`NS(=O)(=O)CCc1cccc(Nc2nccc(-c3c(-c4cccc(NC(=O)c5c(F)cccc5F)c4)nn4ccccc34)n2)c1` [GSK336735]: the “%Inh” value worked out at 0%.

On to `COC(=O)Nc1nc2cc(Oc3ccc(NC(=O)Nc4cc(F)ccc4F)cc3)ccc2[nH]1.Cl` [GW701424], for which the “%Inh” value is reported as 0%.

As to `Cc1cn2c(=O)cc(N3CCOCC3)nc2n1Cc1cccc(Cl)c1Cl` [GSK2334006], the “%Inh” value is recorded as 33%.

In the case of `N#Cc1c(N2CCOCC2)sc(-c2ccn[nH]2)c1-c1ccc(Cl)cc1`, the “%Inh” value came to 17%.

In the case of `Cc1cccc(Cn2ccn3c(=O)cc(N4CCOCC4)nc23)c1` [GSK2297542], the “%Inh” value is reported as 0%.

As for `COc1ccc(CNC(=O)NC2CCN(c3ccnc(Nc4ccc(OC)cc4)n3)C2)cc1` (stereo not drawn) [GSK1379727], the “%Inh” value amounted to 0%.

With `c1ccc(-c2cc(-c3c[nH]nc3-c3ccccn3)ccn2)cc1` [GW576604], the “%Inh” value was determined as 9%.

As for `COc1cc2c(cc1OCCN1CCN(C)CC1)ncc1c3ccc(C#N)cc3[nH]c21`, the “%Inh” value is on record as 56%.

Take `COc1ccc(Nc2nccc(N3CCC(NC(=O)Nc4cccc(C(C)=O)c4)C3)n2)cc1` (stereo not drawn) [GSK1379731]: the “%Inh” value is reported as 3%.

Consider `Cc1ccc(NC(=O)c2ccnc(N3CCN(C)CC3)c2)cc1-c1ccc(C(=O)NCC2CC2)cc1` [GW775604], for which the “%Inh” value is 0%.

For the molecule `Cc1c(Cn2c(C)nn3c(=O)cc(N4CCOC(C)C4)nc23)cccc1C(F)(F)F` (stereo not drawn) [GSK2344444], the “%Inh” value is listed as 0%.

On to `O=C(NCCCN1CCOCC1)c1cccc(Nc2nccc(Nc3ccc(Oc4ccccc4)cc3)n2)c1` [GW663929], for which the “%Inh” value was 16%.

On to `Nc1nc(-c2ccc3c(N)n[nH]c3c2)cc(N2CCCC2)n1` [GSK2227430], for which the “%Inh” value is given as 10%.

Take `Nc1nccc(-c2c(-c3ccc(F)cc3)ncn2C2CCN(CC(F)(F)F)CC2)n1` [SB-236560]: the “%Inh” value is 0%.

Consider `COc1ccc(S(=O)(=O)NC2CCN(c3cc(C)nc(Nc4cccc(C#N)c4)n3)CC2)cc1.O=C(O)C(F)(F)F` [GSK1653539], for which the “%Inh” value turned out to be 0%.

As for `CN(C1=C(c2ccccc2)C(=O)NC1=O)c1ccccc1` [SB-334860], the “%Inh” value stood at 20%.

For `CN1c2ccc(CNc3ccc(F)cc3)cc2-c2c(cnn2C)S1(=O)=O`, the “%Inh” value is listed as 0%.

Turning to `COc1cc(Nc2nccc(N3CCC(NC(=O)c4cccc(NC(C)=O)c4)C3)n2)cc(OC)c1OC` (stereo not drawn) [GSK1379754], the “%Inh” value came out at 0%.

The next assay has as its system PKN2. Particulars: concentration: 1 μM, replicates: in singlicate; n = 1.
Regarding `CSc1ccc(-c2cc3ncnc(SCC(=O)O)c3s2)cc1`, the “%Inh” value was found to be 0%.

For the molecule `CCc1nc(-c2cccc(C)c2)c(-c2ccnc(NCc3ccccc3)c2)s1`, the “%Inh” value is 0%.

On to `COCCNC(=O)c1ccc(-c2cc(C(=O)NC3CC3)cc(F)c2C)cc1` [GW868318], for which the “%Inh” value is recorded as 20%.

Take `COc1ccc(COc2cc(-n3cnc4ccccc43)sc2C(N)=O)cc1` [GSK1024304]: the “%Inh” value was 0%.

Take `COc1cc2ncn(-c3cc(OCc4sccc4Cl)c(C(N)=O)s3)c2cc1OC` [GSK448459]: the “%Inh” value stood at 0%.

As to `O=C(NCCNc1ccnc(Nc2ccc(F)cc2)n1)c1cc2ccccc2s1` [GSK1379874], the “%Inh” value is 0%.

Consider `Cc1cccc(-c2nc(Nc3ccc4ncsc4c3)c3ccccc3n2)n1` [GW867588], for which the “%Inh” value came to 0%.

Turning to `c1ccc(-c2n[nH]cc2-c2ccnc3ccccc23)nc1` [GW271431], the “%Inh” value was determined as 0%.

On to `O=C(NCCNc1ccnc(Nc2ccc(F)cc2)n1)Nc1ccccc1F` [GSK1379880], for which the “%Inh” value turned out to be 0%.

For the molecule `Cc1nnc(-c2ccc3occ(-c4ccc(C(C)O)cc4)c3c2)o1` (stereo not drawn), the “%Inh” value is reported as 0%.

On to `NS(=O)(=O)c1cccc(-c2ccc3nccc(-c4cccc(S(N)(=O)=O)c4)c3c2)c1` [GW867253], for which the “%Inh” value amounted to 11%.

As for `CCCCCc1nc2c(N)ncnc2n1CCCCC` [SKF-97255], the “%Inh” value is given as 0%.

On to `Cl.Oc1cccc(Nc2ccnc3cc(-c4ccncc4)ccc23)c1` [GW494601], for which the “%Inh” value is on record as 0%.

Regarding `Fc1ccc(-c2ncn(CCCN3CCOCC3)c2-c2cccnc2)cc1` [SB-211743], the “%Inh” value worked out at 13%.

As for `Cc1ccc(C(=O)NCC(N)=O)cc1-n1c(C)cc(OCc2ccc(F)cc2F)c(Br)c1=O`, the “%Inh” value turned out to be 0%.

Turning to `NS(=O)(=O)CCc1cccc(Nc2nccc(-c3c(-c4cccc(NC(=O)c5c(F)cccc5F)c4)nn4ccccc34)n2)c1` [GSK336735], the “%Inh” value came to 0%.

With `COC(=O)Nc1nc2cc(Oc3ccc(NC(=O)Nc4cc(F)ccc4F)cc3)ccc2[nH]1.Cl` [GW701424], the “%Inh” value was found to be 0%.

For `Cc1cn2c(=O)cc(N3CCOCC3)nc2n1Cc1cccc(Cl)c1Cl` [GSK2334006], the “%Inh” value was determined as 0%.

As to `N#Cc1c(N2CCOCC2)sc(-c2ccn[nH]2)c1-c1ccc(Cl)cc1`, the “%Inh” value came out at 0%.

Take `Cc1cccc(Cn2ccn3c(=O)cc(N4CCOCC4)nc23)c1` [GSK2297542]: the “%Inh” value is reported as 0%.

Regarding `COc1ccc(CNC(=O)NC2CCN(c3ccnc(Nc4ccc(OC)cc4)n3)C2)cc1` (stereo not drawn) [GSK1379727], the “%Inh” value was determined as 0%.

As to `c1ccc(-c2cc(-c3c[nH]nc3-c3ccccn3)ccn2)cc1` [GW576604], the “%Inh” value is recorded as 0%.

Turning to `COc1cc2c(cc1OCCN1CCN(C)CC1)ncc1c3ccc(C#N)cc3[nH]c21`, the “%Inh” value was found to be 25%.

As to `COc1ccc(Nc2nccc(N3CCC(NC(=O)Nc4cccc(C(C)=O)c4)C3)n2)cc1` (stereo not drawn) [GSK1379731], the “%Inh” value came to 0%.

Regarding `Cc1ccc(NC(=O)c2ccnc(N3CCN(C)CC3)c2)cc1-c1ccc(C(=O)NCC2CC2)cc1` [GW775604], the “%Inh” value is 0%.

Take `Cc1c(Cn2c(C)nn3c(=O)cc(N4CCOC(C)C4)nc23)cccc1C(F)(F)F` (stereo not drawn) [GSK2344444]: the “%Inh” value was determined as 0%.

For `O=C(NCCCN1CCOCC1)c1cccc(Nc2nccc(Nc3ccc(Oc4ccccc4)cc3)n2)c1` [GW663929], the “%Inh” value is 0%.

Consider `Nc1nc(-c2ccc3c(N)n[nH]c3c2)cc(N2CCCC2)n1` [GSK2227430], for which the “%Inh” value came to 0%.

Consider `Nc1nccc(-c2c(-c3ccc(F)cc3)ncn2C2CCN(CC(F)(F)F)CC2)n1` [SB-236560], for which the “%Inh” value is 0%.

As for `COc1ccc(S(=O)(=O)NC2CCN(c3cc(C)nc(Nc4cccc(C#N)c4)n3)CC2)cc1.O=C(O)C(F)(F)F` [GSK1653539], the “%Inh” value is 0%.

Regarding `CN(C1=C(c2ccccc2)C(=O)NC1=O)c1ccccc1` [SB-334860], the “%Inh” value came out at 0%.

For `CN1c2ccc(CNc3ccc(F)cc3)cc2-c2c(cnn2C)S1(=O)=O`, the “%Inh” value came to 0%.

Take `COc1cc(Nc2nccc(N3CCC(NC(=O)c4cccc(NC(C)=O)c4)C3)n2)cc(OC)c1OC` (stereo not drawn) [GSK1379754]: the “%Inh” value stood at 0%.
